# High-throughput results from PubChem BioAssay.
# Hits are enriched below; roughly 21% of the tested compounds scored in any of these assays.
# CYP2C9 inhib – blockers of cytochrome P450 2C9 activity – biochemical, luminescence, ADME assay, primary screen; AID 777, 2007; 96,000 tested, 20% active; inhibition, % at 5 µM; CYP2C9 Supersomes, luciferin-H conversion; P11712;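 active = blocking of liver enzyme CYP2C9 beyond about 50% at 5 µM, limit read from the data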
# CYP2C19 inhib – blockers of cytochrome P450 2C19 activity – biochemical, luminescence, ADME assay, primary screen. P33261. CYP2C19 Supersomes, luciferin-H EGE luminescence, 30 min. 96,000 tested, 21% active. inhibition, % at 5 µM;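 active = CYP2C19 inhibition above a set limit at 5 µM in the primary screen, cut at about 50% in these data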;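 note: plate controls were negative control wells for no effect and 2.5 mM tranylcypromine positive control for full effect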
# Target sequence (P33261 whole entry, looked up): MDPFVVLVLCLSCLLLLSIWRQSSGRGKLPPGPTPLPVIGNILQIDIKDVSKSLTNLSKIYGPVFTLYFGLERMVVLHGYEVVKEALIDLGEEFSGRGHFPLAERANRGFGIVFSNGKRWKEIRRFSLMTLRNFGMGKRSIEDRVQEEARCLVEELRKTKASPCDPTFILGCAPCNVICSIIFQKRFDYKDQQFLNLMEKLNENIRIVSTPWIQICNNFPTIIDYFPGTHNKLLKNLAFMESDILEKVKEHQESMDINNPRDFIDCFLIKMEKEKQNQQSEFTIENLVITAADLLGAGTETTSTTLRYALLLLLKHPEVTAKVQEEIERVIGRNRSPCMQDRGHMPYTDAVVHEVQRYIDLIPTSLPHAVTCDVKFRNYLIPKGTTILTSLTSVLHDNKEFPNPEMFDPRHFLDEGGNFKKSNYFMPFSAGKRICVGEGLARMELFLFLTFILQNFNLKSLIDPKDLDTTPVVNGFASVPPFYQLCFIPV
# MRP1 act – H69AR viability gain despite doxorubicin, primary screen, MRP-1 activator project, H69AR cells, CellTiter-Glo | 140,000 tested, 0.61% active | AID 799, 2007 | viability rescue | viability increase, % at 10 µM;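 active = viability gain under doxorubicin at or above a set limit, the compound median plus 3 SD, cut at about 4.7% in these data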;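 note: MRP-1 overexpressing cells given doxorubicin 25 µM after compound pretreatment; 18-22 h compound pretreatment then 72 h with doxorubicin before readout; 0% = doxorubicin-only wells and 100% = vehicle-treated cells without doxorubicin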
# MRP reversal – reversal of MRP1-mediated doxorubicin resistance, primary screen, H69AR cells, doxorubicin co-treatment; H69AR cells + 2 uM doxorubicin, CellTiter-Glo, 72 h; differential viability (reversal), % at 10 µM; 85,000 tested, 0.04% active; AID 602, 2007;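 active = viability drop by adding the cancer drug above about 55%, with treated viability meeting a 40% cutoff, limit read from the data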;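 note: viability without doxorubicin minus viability with 2 µM doxorubicin for each compound; larger differential means the compound sensitizes cells more to doxorubicin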
# CYP2C9 activ – human CYP2C9 activators, primary screen, biochemical, luminescence; Cytochrome P450 2C9 (Homo sapiens), P11712; activation factor at 5 µM; recombinant CYP2C9, luciferin-H conversion; stronger effect = higher value; factor 1 = untreated enzyme, 0 = blocked; 96,000 tested, 1.4% active; AID 1024, 2008;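 active = activation factor of 2 or more for CYP2C9 at a 5 µM dose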;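 note: 0 = sulfaphenazole-blocked wells and 1 = vehicle-only wells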
# CYP2C19 activ – human CYP2C19 activators, primary screen, biochemical, luminescence; activation factor at 5 µM; Cytochrome P450 2C19 (Homo sapiens), P33261; AID 1025, 2008; 96,000 tested, under 10 active; recombinant CYP2C19, luciferin-H EGE luminescence; stronger effect = higher value; 0 = fully inhibited enzyme, 1 = untreated enzyme;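 active = activation factor of at least 2 at 5 µM in the primary screen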;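 note: 0 = wells with 2.5 mM tranylcypromine and 1 = vehicle-only wells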
# * = called active by the depositor; · = no result shown.
SMILES,CYP2C9 inhib,CYP2C19 inhib,MRP1 act,MRP reversal,CYP2C9 activ,CYP2C19 activ
Cc1ccc(-c2nnc(SCC#CCOC(=O)c3cccs3)o2)cc1,-55.4,15.7,-2.7,3.6,1.6,0.8
Cc1ccc(-n2cc(C(=O)c3cc(Cl)ccc3O)cc(C#N)c2=O)cc1,·,·,-4.3,·,·,·
C=CCn1c(C)cc(C(=O)CSc2nc3ccccc3o2)c1C,25.3,64.5*,-0.4,15.2,0.7,0.4
Cc1cc(C)cc(CC(Cc2nc3ccccc3[nH]2)c2nc3ccccc3[nH]2)c1 (centres undefined),77.0*,97.0*,-4.5,·,0.2,0
Cn1c(SC2CCCCC2=O)nnc1-c1ccncc1 (centres undefined),16.1,69.8*,1.2,-6.7,0.8,0.3
O=C(c1ccc(=O)n(Cc2ccc(Cl)c(Cl)c2)c1)N1CCOCC1,23.6,37.8,-2.1,·,0.8,0.6
O=C(Nc1ccccc1)C1Cc2ccccc2CN1C(=O)c1ccco1 (centres undefined),9.4,28.8,-3.0,·,0.9,0.7
Cc1ccc(S(=O)(=O)Nc2nc3ccc(S(C)(=O)=O)cc3s2)cc1,97.7*,28.7,-1.0,-0.6,0,0.7
COc1ccc(C2CC(C(F)(F)F)n3ncc(C(=O)Nc4cccc(O)c4)c3N2)cc1OC (centres undefined),50.2*,18.9,-0.1,·,0.5,0.8
CCOc1cc(/C=C\[N+](=O)[O-])ccc1OCC(=O)Nc1ccccc1C,13.9,11.0,-6.6,·,0.9,0.9
CCC(Oc1ccccc1)C(=O)Nc1nc2ccccc2[nH]1 (centres undefined),52.0*,32.2,-2.0,1.8,0.5,0.7
CCOC(=O)CSC1=C(C#N)C(c2ccccc2OCC)C(C#N)C(=O)N1 (centres undefined),77.6*,82.6*,-2.7,-45.6,0.2,0.2
O=C(CCCOc1ccccc1)Nc1ccc(S(=O)(=O)N2CCOCC2)cc1,70.2*,54.9*,-2.0,1.9,0.3,0.5
CC(C)CCC(CC(C)O)c1n[nH]c(=S)n1-c1ccccc1 (centres undefined),·,·,-1.9,·,·,·
Cc1onc(-c2c(F)cccc2Cl)c1C(=O)Nc1nnc(C2CC2)s1,63.4*,62.3*,-0.5,-4.0,0.4,0.4
CCCCC(=O)Nc1ccc(NC(=O)c2ccc3c(c2)OCO3)cc1OC,59.3*,85.9*,-1.0,3.3,0.4,0.1
CCCCc1ccc(NC(=O)COc2ccc(C(=O)Nc3ccccc3OCC)cc2)cc1,·,·,0.3,·,·,·
O=[N+]([O-])c1cccc(CNc2ccc3c(c2)CCC3)c1,·,·,1.9,·,·,·
CCOC(=O)c1c(NC(=O)COc2cccc3c2CCN(CC)C3=O)sc2c1CCC2,·,·,-1.8,·,·,·
O=C(c1ccco1)N1CCN(C/C=C/c2ccccc2)CC1,3.4,12.7,-3.8,6.6,1,0.9
O=C(CCc1ccc(S(=O)(=O)NCCc2ccccc2)cc1)NCc1ccc2c(c1)OCO2,82.7*,82.3*,-2.1,20.4,0.2,0.2
OC(COc1ccccc1)CSc1ncn[nH]1 (centres undefined),-5.7,8.1,-0.1,-10.1,1.1,0.9
Cc1cc(N)ccc1N1CCCC1,-2.1,13.7,-0.7,·,1,0.9
O=C(CN(Cc1ccccc1)C(=O)c1cccc([N+](=O)[O-])c1)Nc1c(Cl)cc(Cl)cc1Cl,·,·,-3.1,·,·,·
Cc1ccc(C(=O)NCc2ccc3c(c2)OCO3)cc1S(=O)(=O)N1CCCCC1,81.0*,51.1*,-0.1,11.3,0.2,0.5
SMILES,CYP2C9 inhib,CYP2C19 inhib,MRP1 act,MRP reversal,CYP2C9 activ,CYP2C19 activ
COc1ccccc1OCC(=O)NNC(=O)C(=O)N1CCCC1,·,·,1.0,·,·,·
CC(=O)c1cccc(NC(=O)C2CCN(S(C)(=O)=O)CC2)c1,-4.6,15.1,-0.8,-16.5,1,0.8
COc1cccc(N2CCN(Cc3coc4c(Cl)cc(Cl)cc4c3=O)CC2)c1,·,·,·,-1.8,·,·
CSc1nc(N)c2c(C)c(C)sc2n1,·,·,-0.6,·,·,·
CC(C)(C)NC(=O)C(=O)NNC(=O)COc1ccc(Br)cc1,·,·,-0.7,·,·,·
O=C(CNS(=O)(=O)/C=C/c1ccccc1)OCC(=O)N1CCC(Cc2ccccc2)CC1,51.5*,24.2,1.6,·,0.5,0.8
COc1cc(-c2nnc3sc(C4CCCCC4)nn23)cc(OC)c1OC,77.3*,74.7*,-3.0,·,0.2,0.3
O=C(CNC(=O)c1ccco1)NCC(=O)OCc1ccc(C(=O)Oc2ccc(Cl)cc2)cc1,58.2*,13.3,1.1,18.3,0.4,0.9
COCCn1c(C)c(C(=O)O)sc1=S,-15.5,-7.8,-2.0,-8.6,1.2,1.1
CCc1ccc(S(=O)(=O)NCc2cn3c(C)csc3n2)s1,-20.3,77.7*,-3.8,·,1.2,0.2
O=S(=O)(NCCSc1nnnn1-c1ccccc1)c1cccs1,6.4,98.6*,-0.4,2.7,0.9,0
O=C(NCc1ccccc1Cl)c1cnc2n(c1=O)CCS2,3.5,63.8*,-1.4,5.6,1,0.4
CC1CC(N(C(=O)c2ccc(Cl)cc2)c2ccccc2)c2ccccc2N1C(=O)c1ccco1 (centres undefined),97.0*,91.2*,-2.1,4.6,0,0.1
COc1ccc(N2C(=O)c3ccccc3NC23CCC(C)CC3)cc1 (centres undefined),-1.9,-7.6,-0.5,·,1,1.1
Cc1scc(C(=O)N/N=C/c2ccc(OCC(C)C)cc2)c1C,82.5*,71.8*,-0.1,·,0.2,0.3
COCCN(CCOC)C(=O)c1cc2sc3ccccc3c2s1,-178.6,34.2,-3.5,-4.6,2.8*,0.7
Cc1ccc(SCCCCN2CCNCC2)cc1,·,·,-3.4,·,·,·
Cc1c(NC(=O)C(C)Sc2nnc(-c3ccccc3)o2)c(=O)n(-c2ccccc2)n1C (centres undefined),-11.4,70.2*,0.4,-3.5,1.1,0.3
CC1(C(=O)NCCCNc2ncc(C(F)(F)F)cc2Cl)C=CCN1C(=O)c1ccccc1 (centres undefined),·,·,-3.9,·,·,·
O=C(CSc1ccc(C(F)(F)F)cc1[N+](=O)[O-])Nc1ccc2ccccc2c1,·,·,-1.6,·,·,·
COc1ccccc1/C=C1/SC(=O)N(CCC(=O)Nc2ccc(S(=O)(=O)Nc3nccs3)cc2)C1=O,·,·,-0.6,·,·,·
CC(=O)c1ccc(S(=O)(=O)N2CCCC2)cc1,59.7*,17.0,-1.0,4.3,0.4,0.8
O=C(Nc1cc(C(F)(F)F)ccc1N1CCOCC1)C1Cc2ccccc2CN1C(=O)c1ccco1 (centres undefined),95.8*,89.5*,-3.7,-5.0,0,0.1
CCN(Cc1ccccc1)C(=O)c1cc2c(=O)oc3ccc(C)cc3c2s1,-40.7,16.7,-1.3,-18.6,1.4,0.8
CSCCC(CO)NC(=O)OCc1ccccc1 (centres undefined),1.4,44.1,-0.8,8.7,1,0.6
COc1ccc(OCc2nn3c(-c4cccc(OC)c4)nnc3s2)cc1,34.1,50.9*,-1.8,·,0.7,0.5
CC(=O)Nc1c(C)cc(S(C)(=O)=O)cc1C,·,·,-1.9,·,·,·
